Experiment [1] can be described thus: TOX21_p53_BLA_p2_viability: Viability Assessment in the Tox21 HCT-116 p53 Agonism Beta-lactamase Assay, Phase 2 (AID 2283591).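 Note: compound exposure lasted 16 h at 37 °C; actives lower the ATP signal meaning cytotoxicity.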 The gist of the method:
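Cytotoxicity readout: CellTiter-Glo ATP luminescence, 30 min at room temperature, after the beta-lactamase read. Cells were HCT116 exposed 16 h at 37C to compounds pin-transferred at 217-fold dilution from DMSO stocks.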

Experiment [2] addresses Cellular tumor antigen p53 (Homo sapiens) (UniProt P04637). The experiment is described as follows: TOX21_p53_BLA_p2_ratio: Tox21 HCT-116 p53 Agonism Beta-lactamase Assay, Ratio, Phase 2 (AID 2283592). Summed up:
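HCT116 p53-bla; 4000 cells/well; 5 h pre-incubation; cpd in DMSO, 217-fold dilution; 16 h 37C/5% CO2; CCF4-AM 2 h RT; Ex 405, Em 460/530 ratio; DMSO = baseline; positive fitting direction.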

Experiment [3] has the same target. The experiment is described as follows: TOX21_p53_BLA_p3_ratio: Tox21 HCT-116 p53 Agonism Beta-lactamase Assay, Ratio, Phase 3 (AID 2283596). The gist of the method:
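HCT116 p53-bla cells (4000/well) given compound in DMSO (217-fold dilution) after 5 h, incubated 16 h at 37C. CCF4-AM substrate 2 h at room temperature; 460/530 nm emission ratio, gain fitted against DMSO.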

Experiment [4] is described as follows: TOX21_p53_BLA_p4_viability: Viability Assessment in the Tox21 HCT-116 p53 Agonism Beta-lactamase Assay, Phase 4 (AID 2283597).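 Note: hits lower the luminescence signal meaning cytotoxicity.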 The gist of the method: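 Cells plated, 5 h pre-incubation; DMSO compounds pinned (217-fold dilution); 16 h, 37C/5% CO2; CCF4-AM 2 h RT; CellTiter-Glo 30 min RT; luminescence read.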
Experiment [5] can be described thus: TOX21_p53_BLA_p5_viability: Viability Assessment in the Tox21 HCT-116 p53 Agonism Beta-lactamase Assay, Phase 5 (AID 2283600). Summed up: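 4000 cells/well; 5 h pre-incubation; DMSO compounds pin-transferred, 217-fold dilution; 16 h, 37C/5% CO2; CCF4-AM 2 h RT; CellTiter-Glo 30 min RT; luminescence.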
In experiment [6] the target is Cellular tumor antigen p53 (Homo sapiens) (UniProt P04637). Description: TOX21_p53_BLA_p4_ratio: Tox21 HCT-116 p53 Agonism Beta-lactamase Assay, Ratio, Phase 4 (AID 2283601). Summed up: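 Signal is the blue/green (460nm/530nm) ratio of cleaved versus uncleaved CCF4-AM substrate, read after 2 h substrate loading. Cells were HCT116 carrying the p53-responsive beta-lactamase reporter, dosed 16 h at 37C, 5% CO2; CellTiter-Glo measured in parallel.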
Sequence of Cellular tumor antigen p53 (Homo sapiens) (P04637 whole entry, looked up): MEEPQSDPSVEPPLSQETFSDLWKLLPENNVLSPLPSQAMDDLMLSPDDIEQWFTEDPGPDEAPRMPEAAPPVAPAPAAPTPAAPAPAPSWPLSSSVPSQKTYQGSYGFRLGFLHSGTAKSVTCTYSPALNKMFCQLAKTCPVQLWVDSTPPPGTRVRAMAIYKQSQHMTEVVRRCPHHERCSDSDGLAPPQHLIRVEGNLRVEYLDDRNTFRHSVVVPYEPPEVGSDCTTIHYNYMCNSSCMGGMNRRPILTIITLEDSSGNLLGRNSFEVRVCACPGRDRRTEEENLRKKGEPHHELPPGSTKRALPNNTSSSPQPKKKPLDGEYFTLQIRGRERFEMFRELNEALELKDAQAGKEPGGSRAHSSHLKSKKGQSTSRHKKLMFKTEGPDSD

Experiment [7] has the same target. Description: TOX21_p53_BLA_p5_ratio: Tox21 HCT-116 p53 Agonism Beta-lactamase Assay, Ratio, Phase 5 (AID 2283599). Summed up:
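Beta-lactamase reporter ratio (blue 460 nm over green 530 nm, 405 nm excitation) after 2 h CCF4-AM loading, in HCT-116 cells exposed 16 h at 37 C to compounds pinned at 217-fold dilution. Increases relative to DMSO baseline scored.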

Experiment [8] relates to Brachyury (BRA) Protein Expression, Deisenroth Lab, TBXT (gene 6862). The experiment is described as follows: CCTE_Deisenroth_DEVTOX-GLR_legacy_Bra: (Legacy) CCTE's DevTox GLR-Endo Assay Evaluation of Brachyury (BRA) Protein Expression, Deisenroth Lab (AID 2284329; active = hit-call score of the fitted dose curve at least 0.9, where 1 is the maximum; inactive = score below 0.9). Summed up:
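Human pluripotent RUES2-GLR line was exposed twice during 48 h differentiation to a 10-point series, 1 nM - 200 uM. Fraction of Bra-positive cells was scored by imaging against pluripotent baseline and fitted after 0.2% DMSO subtraction.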

A short description of experiment [9]: CCTE_Deisenroth_DEVTOX-GLR_legacy_CellCount: (Legacy) Viability Assessment in CCTE's DevTox GLR-Endo Assay, Deisenroth Lab (AID 2284331; active = hit-call score of the fitted dose curve at least 0.9, where 1 is the maximum; inactive = score below 0.9). As to conditions: actives raise or lower the signal. The gist of the method: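 Seed RUES2-GLR 24 h; differentiate 48 h, dosing at 0 and 24 h; fix, stain nuclei; image 5 fields/well; count nuclei. Conc. 1 nM - 200 uM, single technical replicate, n=4 experiments; bidirectional fit vs 0.2% DMSO.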

The test system of experiment [10] is SRY-box transcription factor 17 (SOX17) Protein Expression, Deisenroth Lab, SOX17 (gene 64321). The experiment is described as follows: CCTE_Deisenroth_DEVTOX-GLR_legacy_Sox17: (Legacy) CCTE's DevTox GLR-Endo Assay Evaluation of SRY-box transcription factor 17 (SOX17) Protein Expression, Deisenroth Lab (AID 2284341; active = hit-call score of the fitted dose curve at least 0.9, where 1 is the maximum; inactive = score below 0.9). As to conditions: actives raise or lower the signal. The gist of the method: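 Using the RUES2-GLR line, compounds are tested as 10-point series during 48-h defined-media differentiation. Sox17 reporter fluorescence per cell determines positivity; endpoint is percentage positive, analysed bidirectionally versus DMSO baseline.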

For experiment [11], the system named is SRY-box transcription factor 2 (SOX2) Protein Expression, Deisenroth Lab, SOX2 (gene 6657). The experiment is described as follows: CCTE_Deisenroth_DEVTOX-GLR_legacy_Sox2: (Legacy) CCTE's DevTox GLR-Endo Assay Evaluation of SRY-box transcription factor 2 (SOX2) Protein Expression, Deisenroth Lab (AID 2284346; active = hit-call score of the fitted dose curve at least 0.9, where 1 is the maximum; inactive = score below 0.9). The gist of the method:
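hPSC RUES2-GLR, 384-well; 24 h seed → 48 h endoderm differentiation, 2 doses q24h, 1 nM–200 uM. Fix, nuclear dye, 5 fields/well. Sox2+ cells/cell count; cell positive if >5x BMAD over endoderm ctrl; gain direction vs DMSO.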

Experiment [12] deals with SRY-box transcription factor 17 (SOX17) Protein Expression, Deisenroth Lab, SOX17 (gene 64321). Description: CCTE_Deisenroth_DEVTOX-GLR_Endo_SOX17: CCTE's DevTox GLR-Endo Assay Evaluation of SRY-box transcription factor 17 (SOX17) Protein Expression, Deisenroth Lab (AID 2284413; active = hit-call score of the fitted dose curve at least 0.9, where 1 is the maximum; inactive = score below 0.9). The gist of the method: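 Seed RUES2-GLR cells 24 h; start endoderm differentiation; dose at 0 and 24 h (1 nM - 200 uM, 10 points); fix at 48 h, stain nuclei, image 5 fields/well; compute SOX17+/total cells vs 0.2% DMSO.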

The subject of experiment [13] is Brachyury (BRA) Protein Expression, TBXT (gene 6862). Description: CCTE_Deisenroth_DEVTOX-GLR_Endo_BRA: CCTE's DevTox GLR-Endo Assay Evaluation of Brachyury (BRA) Protein Expression, Deisenroth Lab (AID 2284417; active = hit-call score of the fitted dose curve at least 0.9, where 1 is the maximum; inactive = score below 0.9). The gist of the method: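 Percent BRA+ (mesoderm) RUES2-GLR cells after 48 h differentiation with two exposures, 1 nM - 200 uM; 0.2% DMSO control subtracted.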

Experiment [14] can be described thus: CCTE_Deisenroth_DEVTOX-GLR_Endo_CellCount: Viability Assessment in CCTE's DevTox GLR-Endo Assay, Deisenroth Lab (AID 2284420; active = hit-call score of the fitted dose curve at least 0.9, where 1 is the maximum; inactive = score below 0.9). Summed up: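 Human pluripotent RUES2-GLR line; 24 h pre-seed; 48 h endoderm-directed differentiation; 2 doses, q24h; 10 conc., 1 nM - 200 uM; fix + nuclear dye; 5 fields/well imaged; readout = nuclei count, % change vs 0.2% DMSO; n=4.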

In experiment [15] the test system is SRY-box transcription factor 17 (SOX17) Protein Expression, Deisenroth Lab, SOX17 (gene 64321). The experiment is described as follows: CCTE_Deisenroth_DEVTOX-GLR_Pluri_SOX17: CCTE's DevTox GLR-Pluri Assay Evaluation of SRY-box transcription factor 17 (SOX17) Protein Expression, Deisenroth Lab (AID 2284427). The gist of the method: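 Human RUES2-GLR pluripotent line; 24 h seeding, 48 h defined-media differentiation, 2 doses q24h, 10 conc 1 nM - 200 uM. Fix, nuclear stain, image 5 fields/well. Endpoint = %SOX17+ minus 0.2% DMSO; n=4.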

Experiment [16] deals with SRY-box transcription factor 2 (SOX2) Protein Expression, Deisenroth Lab, SOX2 (gene 6657). The experiment is described as follows: CCTE_Deisenroth_DEVTOX-GLR_Pluri_SOX2: CCTE's DevTox GLR-Pluri Assay Evaluation of SRY-box transcription factor 2 (SOX2) Protein Expression, Deisenroth Lab (AID 2284428; active = hit-call score of the fitted dose curve at least 0.9, where 1 is the maximum; inactive = score below 0.9). Summed up: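 Steps: seed RUES2-GLR cells for 24 h; start 48 h differentiation in defined media; dose test chemicals at 0 and 24 h (1 nM–200 uM); fix, stain nuclei, image; compute SOX2+ percentage against 0.2% DMSO wells.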

The subject of experiment [17] is Brachyury (BRA) Protein Expression, Deisenroth Lab, TBXT (gene 6862). Description: CCTE_Deisenroth_DEVTOX-GLR_Pluri_BRA: CCTE's DevTox GLR-Pluri Assay Evaluation of Brachyury (BRA) Protein Expression, Deisenroth Lab (AID 2284429). Summed up:
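An inducible fluorescent BRA reporter in RUES2-GLR cells tracks mesoderm differentiation. Compounds (10 concentrations, 1 nM - 200 uM) are dosed twice within a 48-h differentiation. The endpoint subtracts the 0.2% DMSO control from percent BRA+ cells.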

Experiment [18] in a line: CCTE_Deisenroth_DEVTOX-GLR_Pluri_CellCount: Viability Assessment in CCTE's DevTox GLR-Pluri Assay Evaluation of Total Cell Counts, Deisenroth Lab (AID 2284430; active = hit-call score of the fitted dose curve at least 0.9, where 1 is the maximum; inactive = score below 0.9). Summed up:
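RUES2-GLR human pluripotent cells, seeded 24 h, then differentiated 48 h with two chemical exposures 24 h apart; 10-point series 1 nM - 200 uM. Fixed, nuclear-stained, imaged (5 fields/well); nuclei count as % change vs 0.2% DMSO.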

Records with an inconclusive call do not appear. The source made the active and inactive calls. Rule for the calls, unless noted: active = hit-call score of the fitted dose curve at least 0.9, where 1 is the maximum; inconclusive = response in the unintended direction; inactive = score below 0.9.

As to `C[C@@H](O)[C@H]1C(=O)N2C(C(=O)O)=C(S[C@@H]3CN[C@H](C(=O)N(C)C)C3)[C@H](C)[C@H]12`, the outcome in experiment [1], in [2], in experiment [3], in [4], in experiment [5] and in experiment [6] was inactive.

On to `Nc1ccc(S(=O)(=O)NCc2ccccc2)cc1`, for which the result in experiment [1], in experiment [2], in [3], in experiment [4] and in experiment [5] was inactive.

With `C1=CC2C3C=CC(C3)C2C1` (stereo not given) (tested in a mixture with another compound), the outcome in experiment [1], in [2], in experiment [3], in experiment [4] and in experiment [5] was inactive.

For the molecule `CCOc1cc(OCC)c(C(C)=O)cc1OCC`, the result in [1], in experiment [2], in [3], in experiment [4] and in [5] was inactive.

`C=C(C)C(=O)OCCC[Si](Cl)(Cl)Cl`: the outcome in experiment [1], in [2], in experiment [3], in experiment [4], in experiment [5] and in experiment [6] was inactive.

Turning to `COc1ccc(C(=O)Nc2ccccc2CCC2CCCCN2C)cc1` (stereo not given), the call in experiment [1], in [2], in experiment [3], in experiment [4] and in [5] was inactive.

As usually defined, the AC50 is the concentration giving half of the maximal activity seen. Turning to `O=c1[nH]c(=O)n([C@H]2C[C@H](O)[C@@H](CO)O2)cc1Br`, the molecule was classed as inactive in experiment [1], in experiment [2], in experiment [3], in [4], in [7] and in experiment [5]. Also, the outcome in [6] and in experiment [15] was inactive. The AC50 in [8] was 11.7 µM (active); in experiment [9], 10.2 µM (active); in [10] it was 0.857 µM (active); in experiment [11], 14.4 µM (active); in experiment [12] it was 0.657 µM (active); in [13] it was 32.8 µM (active). In addition, the AC50 is 10.2 µM (active) in experiment [14], 3.42 µM (active) in experiment [16], 79.6 µM (active) in [17] and 23.7 µM (active) in [18].
